# Data: the supplement of paper PMC6555819
# How the values were obtained:
# Assay in all cases: PBM binding z-score (relative to random genomic background probes); higher = stronger binding; sequences stand for … in GC…GCGATTGACAGCGTAGAATGAAGG
# [1] = tested on: FXR:RXRa (NR concentration 270 nM, RXRa partner concentration 90 nM)
# Outline: (§1)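 Each nuclear receptor dimer, without ligand, was incubated for 1 h on custom Agilent 4×180K protein-binding microarrays. Binding was detected with antibodies against each partner (one per run), and scanned fluorescence was regression-normalized. The binding z-scores are referenced to random human genomic background probes.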
# [2] = tested on: LXRa:RXRa (NR concentration 270 nM, RXRa partner concentration 90 nM)
# Outline: as §1
# [3] = tested on: LXRa homodimer (NR concentration 270 nM)
# Outline: as §1
# [4] = tested on: LXRb:RXRa (NR concentration 270 nM, RXRa partner concentration 90 nM)
# Outline: as §1
# [5] = tested on: LXRb homodimer (NR concentration 270 nM)
# Outline: as §1
# [6] = tested on: PPARa:RXRa (NR concentration 270 nM, RXRa partner concentration 90 nM)
# Outline: as §1
# [7] = tested on: PPARg:RXRa (NR concentration 180 nM, RXRa partner concentration 90 nM)
# Outline: as §1
# [8] = tested on: PPARg:RXRa 270nM:90nM, anti-RXR (NR concentration 270 nM, RXRa partner concentration 90 nM)
# Outline: as §1
# [9] = tested on: PPARg:RXRa 30nM:10nM, anti-RXR (NR concentration 30 nM, RXRa partner concentration 10 nM)
# Outline: as §1
# [10] = tested on: PPARg:RXRa 90nM:30nM, anti-RXR (NR concentration 90 nM, RXRa partner concentration 30 nM)
# Outline: as §1
# [11] = tested on: PPARg:RXRa DBDmut IVT, anti-RXR (DBD mutation: RXRa K156A/R161A, NR concentration 270 nM, RXRa partner concentration 90 nM)
# Outline: as §1
# [12] = tested on: PPARg:RXRa IVT, anti-PPARg (NR concentration 270 nM, RXRa partner concentration 90 nM)
# Outline: as §1
# [13] = tested on: PPARg DBDmut:RXRa IVT, anti-PPARg (DBD mutation: PPARg1 K132A/R137A, NR concentration 270 nM, RXRa partner concentration 90 nM)
# Outline: as §1
# [14] = tested on: PPARg DBDmut IVT, anti-PPARg (DBD mutation: PPARg1 K132A/R137A, NR concentration 270 nM)
# Outline: as §1
# [15] = tested on: PPARg homodimer (NR concentration 180 nM)
# Outline: as §1
# [16] = tested on: PXR:RXRa (NR concentration 270 nM, RXRa partner concentration 90 nM)
# Outline: as §1
# [17] = tested on: PXR homodimer (NR concentration 270 nM)
# Outline: as §1
# [18] = tested on: RARa:RXR (NR concentration 270 nM, RXRa partner concentration 90 nM)
# Outline: as §1
# [19] = tested on: RARa homodimer (NR concentration 270 nM)
# Outline: as §1
# [20] = tested on: RARb:RXRa (NR concentration 270 nM, RXRa partner concentration 90 nM)
# Outline: as §1
Sequence,PBM binding z-score [1],PBM binding z-score [2],PBM binding z-score [3],PBM binding z-score [4],PBM binding z-score [5],PBM binding z-score [6],PBM binding z-score [7],PBM binding z-score [8],PBM binding z-score [9],PBM binding z-score [10],PBM binding z-score [11],PBM binding z-score [12],PBM binding z-score [13],PBM binding z-score [14],PBM binding z-score [15],PBM binding z-score [16],PBM binding z-score [17],PBM binding z-score [18],PBM binding z-score [19],PBM binding z-score [20]
ATATGTCGGTTATCGGGTCATTCAGTTTGCGCAT,2.49,2.52,1.64,2.54,0.586,3.3,2.53,2.94,0.785,2.19,3.75,4.28,1.98,2.05,2.12,3.32,7.06,3.02,0.924,2.11
TCTTGTAGACCAAAGGTTAAGAAAGCCGAAGCCT,1.29,1.9,-0.151,1.82,-0.338,4.78,8.36,8.52,8.06,9.8,2.06,3.9,0.87,0.749,0.811,1.58,-0.8,2.39,-0.178,2.03
CAAACTAGGTCAAGAGGTCACAGTCCGCTTCCCG,6.79,5.84,4.4,4.97,1.01,6.61,10.2,8.35,7.25,8.69,8.51,8.53,3.61,2.62,6.23,5.99,1.56,7.64,2.8,5.67
ATATGTAGGTTATCGGGTCATTCGGTTTGCGCAT,3.2,3.11,1.78,2.85,1.02,4.68,6.96,5.9,3.48,6.13,7.54,7.29,1.79,2.8,2.29,3.5,5.62,3.42,1.12,2.45
TCTAGCAGGCCAGAGGGTCAGTCAAGAGGTACGG,0.425,0.152,-0.884,0.413,-1.51,1.35,0.768,1.81,1.49,1.68,0.768,0.496,-0.553,-1.25,0.21,0.465,-0.829,0.985,-0.753,1.77
CCTACTGGGGCATCAGGTCATTGATATCAACGTT,1.51,1.23,1.04,1.47,-0.819,3.15,4.22,4.7,2.26,4.13,5.37,6.32,1.29,0.377,2.41,1.8,0.7,2.41,0.207,2.36
TCTTGTAGTTCAAAGGTTAAGAAAGCCGAAGCCT,4.09,4.39,1.23,3.51,0.628,5.16,7.14,7.29,7.28,7.39,1.69,2.84,0.125,1.99,1.87,4.59,0.443,6.25,0.439,3.36
CGTCCAAGGTCAATGATAGGTCAGTGAAAGCATT,6.83,6,2.8,4.83,0.895,5.41,3.87,4.8,1.74,3.35,3.37,3.61,0.384,-0.272,6.66,5.17,1.58,6.7,1.7,5.31
TCGAGTAGGTTAGTCGGGGCAGTCAGCCAACATA,0.0181,-0.31,-0.676,0.0169,-0.869,0.556,-0.388,0.946,0.987,0.955,2.19,1.95,-0.923,-0.0532,-0.451,-0.323,-0.507,0.0728,-0.469,0.59
CTTACTGGGCCACGAAAGGTCATTGATTCAGTGA,5.51,6.24,4.47,5.13,0.827,5.66,6.99,6.33,4.14,5.7,7.15,7.26,1.25,0.41,3.04,5.88,2.14,5.98,0.212,4.38
TCGAGTAGGTTAGGGGAATTCAGAATGGCGTCGA,-0.0318,-0.209,-0.147,0.224,-0.435,0.565,0.159,1.02,1.11,1.18,2.13,1.78,0.128,-0.466,0.866,-0.0984,0.0558,-0.0883,0.338,0.249
GCTGCTAGGTCAGGTTGGTCAGCTCACGGGTACG,1.27,0.883,-0.243,0.696,-0.186,1.57,0.553,0.724,-0.171,0.333,3.01,2.19,-0.391,-0.956,0.943,0.37,0.00075,0.901,0.262,3.26
TCTATTAATTGATTAGGGCAACCGAAACAGCGGA,0.209,0.405,1.09,0.283,0.631,0.559,0.157,1.87,3.6,2.5,1.84,1.09,0.728,1.07,2.22,0.386,1.53,0.419,2.52,0.75
ATATGTAGGTGATCGGGTCATTCAGTTTGCGCAT,1.36,1.47,0.268,1.79,0.875,4.72,6.45,5.32,3.24,5.22,7.23,7.11,1.94,2.7,1.86,3.27,6.72,2.77,0.81,2.01
GGGACGAGGGCATTCGAGTTGATAGCATGGCGAT,1.09,1.84,-0.143,0.891,0.141,1.25,0.732,0.668,-0.43,0.0864,1.51,1.47,-0.173,0.189,0.254,3.68,1.37,1.08,0.349,2
